PubChem BioAssay (NCI)
Compounds without any hit were thinned out: in the full panel of roughly 79,000, 15% have a hit. A number with no mark means an inactive call. The source made the active and inactive calls. No stated cut-off is given here; in the data, active means growth inhibition above about 70%; inactive means the rest.

test: NCI Yeast Anticancer Drug Screen. Data for the bub3 strain (AID 167); settings: S. cerevisiae bub3 mutant strain, at 50.0 µM, active compounds read high
Experimental: Growth inhibition of yeast strains with defined genetic alterations is measured as a screen for potential anti-cancer activity. Selected strains with alterations in DNA damage repair or cell cycle control were exposed to compounds and growth inhibition was measured relative to vehicle treated controls. The strain used in this assay is bub3

First: CNc1ccccc1C(=O)N/N=C/C=C/c1ccccc1
Second: C=CCNC(=S)N/C=C(/C(=O)c1ccccc1)c1ccccc1
The growth inhibition of the first is higher: 5.3% for the first, -20.4% for the second.

Going from CC(C)C(=O)OCCOc1ccc(C(C)(C)C)cc1 to CCCCNC(=O)c1ccc(OCC)cc1, the growth inhibition falls from 15% to -8.85%.

First: CCOC(=O)C(=O)CC(=O)c1ccccc1
Second: CC(=O)N(C(C)=O)c1ccc(C)cc1
The growth inhibition of the first is higher: 8.55% for the first, -11.2% for the second.

First: CCOC(=O)N[C@H]1CCc2cc(OC)c(OC)c(OC)c2-c2ccc(SC)c(=O)cc21
Second: Cc1ccc(C(C)C)c(OCC(=O)O)c1
The growth inhibition of the first is higher: 1.35% for the first, -6.85% for the second.

First: O=C(Nc1cccc(Cl)c1)c1ccc(Cl)cc1Cl
Second: C=CCOc1ccc(Cl)cc1Cl
The growth inhibition of the first is higher: 20.6% for the first, 6.65% for the second.

First: O=C(c1ccccc1O)N1CCCC1
Second: C[n+]1c(/C=C\C=C\N2CCCCC2)sc2ccccc21
The growth inhibition of the first is lower: 2.15% for the first, 31.6% for the second.

First: NS(=O)(=O)c1cc(=O)[nH]c(=O)[nH]1
Second: CS(=O)(=O)c1ccc(/C=C\C(=O)O)cc1
The growth inhibition of the first is higher: -1.95% for the first, -3.7% for the second.

First: CC(C)(CC(=O)O)CC(=O)O
Second: CCNCC(C)(C)O
The growth inhibition of the first is higher: 16.1% for the first, -0.5% for the second.

Going from CCCCN(C=S)CCCC to CCCCCCCCCCCCCC/C=C\C(CC(=O)O)C(=O)O (stereo not given), the growth inhibition falls from -2.2% to -28.4%.

First: Cc1ccc[n+](CCC(N)=O)c1
Second: CC(=O)c1cccs1
The growth inhibition of the first is lower: -16.1% for the first, -3.35% for the second.

First: C1CCc2onc(-c3noc4c3CCCCC4)c2CC1
Second: Clc1ccc(-c2noc(/C=C\c3ccccc3)n2)cc1
The growth inhibition of the first is lower: -21.4% for the first, 8.7% for the second.

First: Cc1cc2c(C(C)C)c(O)c(O)c(C=Nc3ccccc3[N+](=O)[O-])c2c(O)c1-c1c(C)cc2c(C(C)C)c(O)c(O)c(C=Nc3ccccc3[N+](=O)[O-])c2c1O
Second: Clc1cccc(Cl)c1CSc1nc2ccccc2n2cccc12
The growth inhibition of the first is higher: -17.4% for the first, -29.9% for the second.

Going from CC(C)c1ncc([N+](=O)[O-])n1C to Cc1cc(C)cc(OCC(=O)O)c1, the growth inhibition falls from 6.15% to -4.45%.

Compared with O=c1cc(Cl)nc2ccccn12, CCCCc1ccc2nc(NC(=O)OC)[nH]c2c1 is higher in growth inhibition: -3.85% for the first, 21.5% for the second.

First: CCCC1OC(c2ccco2)OCC1CC (stereo not given)
Second: CCC12OC(COc3ccccc3)CN1CCN2c1ccccc1 (stereo not given)
The growth inhibition of the first is higher: -0.05% for the first, -15.1% for the second.

Going from COc1ccc(/C=N/NC(=O)COCC(=O)N/N=C/c2ccc(OC)cc2)cc1 to Cc1ccc(S(=O)(=O)NC(=O)NCCSSCCNC(=O)NS(=O)(=O)c2ccc(C)cc2)cc1, the growth inhibition rises from -33% to 18.6%.

Going from COc1c(CNC(=O)CCl)cc2[nH]c(C)cc2c1CNC(=O)CCl to CCCOCc1cn[nH]n1, the growth inhibition falls from 9.7% to -8.95%.

Compared with CC1(C)CCC(C)(C)NC(=S)N1, ClCC(Cl)[C@@H]1CC2C=CC1C2 (stereo not given in full) is lower in growth inhibition: 13.5% for the first, 11.2% for the second.

Going from NC(=S)c1c(N)n(C2OC(CO)C(O)C2O)c2ncnc(N)c12 (stereo not given) to Nc1cc(N)ncn1, the growth inhibition falls from -5.5% to -10.1%.

In the case of C=C1CC2(OC1=O)C(=O)N(C)c1ccc(I)cc12 (stereo not given), the growth inhibition is reported as 91.5% (active).
For CC(=O)NC(CCc1ccc(Cl)c(Cl)c1)c1cccc(O)c(=O)c1 (stereo not given), the growth inhibition was 82.5% (active).
